This note sets out measurements from PubChem BioAssay.

A short description of experiment [1]: compounds binding Alexa647 anti-His antibody – biochemical, small-molecule microarray, 635 nm fluorescence, artefact control for SMM control protein annotation, primary screen (AID 1128).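 Note: score merges feature fluorescence with signal-to-noise for each printed compound spot.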 Conditions: higher = more signal.
For experiment [2], the system named is Human papillomavirus type 1a E7 protein (residues 1-88). The experiment can be described thus: HPV1a E7 small-molecule binders, primary screen, biochemical, small-molecule microarray, residues 1-88, 635 nm (AID 1129). The following applies: small-molecule microarray binding, fluorescence 635 nm; higher = more signal.
Experiment [3] concerns the target Focal adhesion kinase 1 (Homo sapiens) (UniProt Q05397). In words: PTK2 protein binding on printed compound slides – biochemical, small-molecule microarray, 635/667 nm fluorescence, BSA, DTT, primary screen (AID 1130).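 Note: composite of spot emission at 667 nm and signal to noise over triplicate slides.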 The following applies: 635 nm fluorescence, higher = more signal.
The test system of experiment [4] is Fibrinogen (Alexa647-labelled). In words: Alexa647-fibrinogen binding to printed small molecules – biochemical, small-molecule microarray, 635/667 nm fluorescence, artefact control for SMM control-protein annotation, profiling panel (AID 1131).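 Note: z-score merges 667 nm fluorescence with per-spot signal-to-noise over triplicate slides.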 Conditions: fibrinogen-A647 binding fluorescence, higher = more signal.
Experiment [5] addresses Follistatin (Homo sapiens) (UniProt P19883). In words: FST protein binding to printed compounds – biochemical, small-molecule microarray, 635/667 nm fluorescence, primary screen (AID 1132). Conditions: 635 nm fluorescence, higher = more signal.
The target in experiment [6] is Fibroblast growth factor 2 (Homo sapiens) (UniProt P09038). The experiment can be described thus: basic fibroblast growth factor binding to printed compounds – biochemical, small-molecule microarray, 635/667 nm fluorescence, primary screen (AID 1133). The following applies: FGF2, fluorescence 635/667, higher = more signal.
Experiment [7] in a line: JC-1 mitochondrial potential readout, lung cancer cells – cell-based, A549, JC-1 fluorescence, basal, 24 h, 100 nL, profiling panel (AID 1138).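 Note: A549 lung adenocarcinoma cells under basal conditions with no added stimulus; test concentration not given here.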 The following applies: higher = more signal.
In the next experiment the test system is Lefty1. In words: Lefty1 protein binding to printed compounds – biochemical, small-molecule microarray, 635/667 nm fluorescence, primary screen (AID 1139). The following applies: fluorescence 635/667, higher = more signal.
For experiment [8], the system named is wheat germ agglutinin (Triticum aestivum), Alexa647-labelled. The experiment can be described thus: Alexa647-WGA lectin binding to printed small molecules – biochemical, small-molecule microarray, 635/667 nm fluorescence, artefact control for SMM control-protein annotation, profiling panel (AID 1140).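 Note: score merges 667 nm feature emission with signal to noise over triplicate slides.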 Conditions: WGA-A647 binding, 635 nm fluorescence, higher = more signal.

The target in experiment [9] is Luciferin 4-monooxygenase (Photinus pyralis) (UniProt P08659). The experiment can be described thus: inhibition of purified Photinus pyralis luciferase – biochemical, luminescence, purified enzyme, 2006 set, primary screen (AID 1141).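 Note: cell-free assay with purified firefly luciferase at 100 ng per well in PBS; test concentration not given here.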 The following applies: purified firefly luciferase, SteadyGlo luminescence, 30 min; higher = more signal, called active from +8 up or from −8 down.

Experiment [10] has as its system Wnt5a (protein binding on small-molecule microarray). The experiment can be described thus: small molecules binding Wnt5a protein – biophysical, small-molecule microarray, 635/667 nm fluorescence, primary screen (AID 1142).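 Note: fluorescence read at 667 nm with signal to noise per printed feature.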 The following applies: 635 nm fluorescence, higher = more signal.
Experiment [11] can be described thus: ATP-based viability of Huh7 replicon cells – cell-based, CellTiter-Glo luminescence, basal, 48 h, cytotoxicity control for HCV replication inhibitor project, primary screen (AID 1143).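 Note: Huh7 hepatoma cells carrying a hepatitis C replication reporter with no stimulus; test concentration not given here.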 The following applies: higher = more signal, called active from +8 up or from −8 down.
The nature of experiment [12]: Pseudomonas biofilm growth suppression – PAO1 strain, BacTiter-Glo luminescence, LB-PBS, primary screen (AID 1144). Conditions: P. aeruginosa PAO1 biofilm, 12 h, higher = more signal.
Experiment [13] in a line: basal CRE-LacZ reporter activity in PC12 – cell-based, unstimulated, primary screen (AID 1145). The following applies: no forskolin, luminescence, 4.5 h, higher = more signal, called active from +8 up or from −8 down.
Experiment [14] is described as follows: forskolin-driven CRE-LacZ activity in PC12 – cell-based, CRE-LacZ reporter, forskolin-stimulated, primary screen (AID 1146).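 Note: PC12 cells with 6xCRE LacZ reporter stimulated by forskolin 10 µM; beta-galactosidase reporter signal reflecting CREB driven transcription.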 Conditions: luminescence, 4.5 h, higher = more signal, called active from +8 up or from −8 down.
In experiment [15] the target is Streptavidin (Streptomyces avidinii) (UniProt P22629). The experiment can be described thus: compounds binding control protein streptavidin – biophysical, small-molecule microarray, 635/667 nm fluorescence, artefact control for SMM compound annotation, primary screen (AID 1147).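 Note: signal reflects streptavidin binding to arrayed compounds as a control protein.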 The following applies: higher = more signal.
The nature of experiment [16]: probe aInhba binding on compound microarray – biochemical, small-molecule microarray, 635/667 nm fluorescence, primary screen (AID 1148).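 Note: score merges 667nm spot fluorescence with signal-to-noise for antibody binding to printed compounds.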 The following applies: higher = more signal.
In experiment [17] the target is Torsin-1A (Homo sapiens) (UniProt O14656). The experiment can be described thus: TOR1A wild-type binding on microarray – cell lysate, small-molecule microarray, lysate, 635/667 nm, primary screen (AID 1149). Conditions: COS7 hTOR1A-WT lysate, 635 nm fluorescence, higher = more signal.
The target is the same in experiment [18]. The experiment can be described thus: torsin A mutant lysate binding on microarrays – cell lysate, small-molecule microarray, COS7 lysate, 635/667 nm fluorescence, primary screen (AID 1150).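 Note: score pools 667 nm emission and signal to noise measuring lysate protein binding.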 Conditions: COS7 hTOR1A mutant lysate, 635 nm fluorescence, higher = more signal.
Experiment [19] concerns Sonic hedgehog protein (Shh). The experiment can be described thus: Sonic hedgehog microarray binding compounds – biochemical, small-molecule microarray, 635/667 nm fluorescence, primary screen (AID 1151).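 Note: Shh protein binding to compounds spotted on small-molecule microarray slides; score combines spot fluorescence intensity with signal-to-noise across triplicate slides.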 The following applies: 635 nm fluorescence, higher = more signal.

The structures appear in SMILES notation. Values joined by “and” are separate entries in the source; they are usually repeats but may differ in a detail not shown here. Equal entries are not always repeated. Active and inactive are the calls of the source. Unless noted, the rule behind the calls is not given here.

Sequence of Streptavidin (Streptomyces avidinii) (P22629 whole entry, looked up): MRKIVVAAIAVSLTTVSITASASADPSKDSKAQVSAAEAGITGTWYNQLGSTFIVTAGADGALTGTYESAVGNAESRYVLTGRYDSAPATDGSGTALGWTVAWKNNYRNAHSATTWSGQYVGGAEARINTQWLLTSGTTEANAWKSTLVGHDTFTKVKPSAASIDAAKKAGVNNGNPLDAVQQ
Sequence of Focal adhesion kinase 1 (Homo sapiens) (Q05397 whole entry, looked up): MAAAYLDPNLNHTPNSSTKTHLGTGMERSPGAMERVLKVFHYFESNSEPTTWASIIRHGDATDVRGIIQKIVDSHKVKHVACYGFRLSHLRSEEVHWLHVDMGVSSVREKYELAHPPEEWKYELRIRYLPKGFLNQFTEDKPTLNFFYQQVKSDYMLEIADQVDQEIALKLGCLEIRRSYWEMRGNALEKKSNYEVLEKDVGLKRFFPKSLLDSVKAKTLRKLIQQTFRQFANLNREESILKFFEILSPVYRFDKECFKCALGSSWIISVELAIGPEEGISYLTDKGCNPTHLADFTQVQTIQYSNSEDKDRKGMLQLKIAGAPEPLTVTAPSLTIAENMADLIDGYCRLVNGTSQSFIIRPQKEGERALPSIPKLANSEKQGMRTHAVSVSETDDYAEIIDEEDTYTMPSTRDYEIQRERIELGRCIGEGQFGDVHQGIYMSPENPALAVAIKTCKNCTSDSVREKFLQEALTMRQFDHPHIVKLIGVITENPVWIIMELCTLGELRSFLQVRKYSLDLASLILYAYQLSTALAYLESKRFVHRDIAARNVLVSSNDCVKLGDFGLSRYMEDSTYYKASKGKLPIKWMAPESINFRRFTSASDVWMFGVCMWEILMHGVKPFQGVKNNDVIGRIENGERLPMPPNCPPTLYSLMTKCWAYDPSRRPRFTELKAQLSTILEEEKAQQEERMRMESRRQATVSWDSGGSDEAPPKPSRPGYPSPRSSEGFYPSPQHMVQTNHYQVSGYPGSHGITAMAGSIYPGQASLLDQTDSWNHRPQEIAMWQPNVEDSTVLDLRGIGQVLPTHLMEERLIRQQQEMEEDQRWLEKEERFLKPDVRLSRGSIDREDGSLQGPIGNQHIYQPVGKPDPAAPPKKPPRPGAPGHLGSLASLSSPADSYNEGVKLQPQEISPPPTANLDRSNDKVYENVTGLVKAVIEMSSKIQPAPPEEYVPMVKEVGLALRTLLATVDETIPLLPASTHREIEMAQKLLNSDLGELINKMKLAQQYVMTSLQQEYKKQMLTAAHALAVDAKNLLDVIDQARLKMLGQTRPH
Sequence of Luciferin 4-monooxygenase (Photinus pyralis) (P08659 whole entry, looked up): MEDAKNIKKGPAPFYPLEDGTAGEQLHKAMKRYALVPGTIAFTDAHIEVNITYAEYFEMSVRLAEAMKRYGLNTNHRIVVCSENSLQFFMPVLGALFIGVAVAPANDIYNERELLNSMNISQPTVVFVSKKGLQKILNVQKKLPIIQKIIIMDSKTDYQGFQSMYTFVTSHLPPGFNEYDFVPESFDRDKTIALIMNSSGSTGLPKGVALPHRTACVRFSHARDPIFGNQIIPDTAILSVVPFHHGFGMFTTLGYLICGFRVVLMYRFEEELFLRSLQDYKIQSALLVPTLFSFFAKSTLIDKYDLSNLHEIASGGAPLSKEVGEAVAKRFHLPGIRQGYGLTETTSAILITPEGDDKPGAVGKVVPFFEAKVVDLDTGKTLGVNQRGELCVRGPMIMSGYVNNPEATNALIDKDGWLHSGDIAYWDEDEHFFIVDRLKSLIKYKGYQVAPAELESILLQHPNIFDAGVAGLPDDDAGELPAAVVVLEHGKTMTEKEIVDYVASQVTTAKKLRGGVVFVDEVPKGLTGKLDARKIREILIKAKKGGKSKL
Sequence of Fibroblast growth factor 2 (Homo sapiens) (P09038 whole entry, looked up): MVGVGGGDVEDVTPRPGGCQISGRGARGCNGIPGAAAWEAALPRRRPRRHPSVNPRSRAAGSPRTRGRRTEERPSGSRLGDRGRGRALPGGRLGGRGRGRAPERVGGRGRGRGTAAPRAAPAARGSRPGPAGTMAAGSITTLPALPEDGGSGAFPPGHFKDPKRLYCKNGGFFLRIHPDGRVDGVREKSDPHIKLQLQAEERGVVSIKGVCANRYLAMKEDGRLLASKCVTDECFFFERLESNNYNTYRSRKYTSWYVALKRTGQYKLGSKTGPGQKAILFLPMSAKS
Sequence of Torsin-1A (Homo sapiens) (O14656 whole entry, looked up): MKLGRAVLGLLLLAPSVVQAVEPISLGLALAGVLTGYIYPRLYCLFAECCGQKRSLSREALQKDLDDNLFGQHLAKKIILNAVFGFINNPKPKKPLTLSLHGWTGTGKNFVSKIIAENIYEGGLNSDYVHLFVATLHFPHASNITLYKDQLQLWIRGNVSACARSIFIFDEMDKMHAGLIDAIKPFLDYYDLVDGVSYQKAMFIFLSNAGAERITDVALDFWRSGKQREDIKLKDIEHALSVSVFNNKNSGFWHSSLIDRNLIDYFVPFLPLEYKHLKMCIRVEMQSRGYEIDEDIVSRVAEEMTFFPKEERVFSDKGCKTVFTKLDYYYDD
Sequence of Follistatin (Homo sapiens) (P19883 whole entry, looked up): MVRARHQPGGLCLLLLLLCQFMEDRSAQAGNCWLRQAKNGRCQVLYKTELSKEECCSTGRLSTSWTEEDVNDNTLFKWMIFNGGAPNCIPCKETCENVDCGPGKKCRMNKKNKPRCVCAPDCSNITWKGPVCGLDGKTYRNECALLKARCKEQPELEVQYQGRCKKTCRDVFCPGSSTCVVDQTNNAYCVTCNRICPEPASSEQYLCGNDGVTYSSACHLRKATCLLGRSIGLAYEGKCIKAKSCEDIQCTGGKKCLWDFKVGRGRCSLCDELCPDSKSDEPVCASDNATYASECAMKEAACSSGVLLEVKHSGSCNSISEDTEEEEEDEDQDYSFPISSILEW

Turning to `C[C@@H](ON=C1[C@H]2CCn3c(=O)n(-c4ccccc4)c(=O)n3[C@H]2[C@H](O)[C@@H]2O[C@H]12)c1cn([C@H](CO)Cc2ccccc2)nn1`, the composite z-score was 2.66 in experiment [1]; 0.23 in [2]; -0.109 in [3]; 0.343 in experiment [4]; 0.523 in experiment [5]; 0.185 in [6]. Moreover, the composite z-score with Lefty1 was 0.467; in [8] it was -0.424; in experiment [10] it was -0.174; in experiment [15], 0.0375; in [16] it was -0.0313; with Torsin-1A (Homo sapiens) [17] it was 0.185. For the same molecule, the composite z-score with Torsin-1A (Homo sapiens) [18] worked out at 0.199; in experiment [19] it was 0.403. The z-score in [7] was -0.546; in experiment [9] it was -0.116 (inactive); in experiment [11], 1.13 (inactive); in [12], 0.867 (inactive); in experiment [13], -0.157 (inactive); in [14], 1.45 (inactive).

As to `COC(=O)C1=C(C)N(Cc2ccccc2)[C@]23O[C@](C(=O)OC)(C(=O)N2[C@@H]1c1ccccc1)[C@H]1CCCC(=O)[C@H]13`, the composite z-score in experiment [1] is 0.677 and 1.34; in experiment [2], 0.312 and 0.104; in experiment [3], -0.035 and 0.215; in experiment [4], 0.753 and 0.377; in experiment [5], 0.372 and 0.544; in experiment [6], 0.349 and 0.456. Also, the composite z-score in the experiment on Lefty1 is 0.784 and 0.694; in experiment [8] it was 0.528 and -0.124; in [10] it was 0.04 and -0.0686; in experiment [15], 0.3; in experiment [16] it was 0.114 and -0.018; in the experiment with Torsin-1A (Homo sapiens) [17] it was 0.165 and 0.434. In addition, the composite z-score was 0.815 and 0.262 with Torsin-1A (Homo sapiens) [18]; 0.396 and 0.436 in experiment [19]. In addition, the z-score in experiment [7] is 0.455 and -0.75; in experiment [9], -0.5 (inactive) and 0.264 (inactive); in [11] it was -3.29 (inactive) and -2.24 (inactive); in experiment [12], -0.375 (inactive) and -1.01 (inactive); in [13], 0.563 (inactive) and 2.64 (inactive); in experiment [14] it was -0.771 (inactive) and -0.693 (inactive).

`C=CCN(C(=O)C1N(C(C)(C)CO)C(=O)C2C(C(=O)O)C3C=CC21O3)C(C)(C)C` (stereo not given): the composite z-score in experiment [1] is -0.574 and -1.26; in experiment [2], -0.937 and -0.349; in [3] it was -0.892 and -0.328; in experiment [4], -2.12 and 0.119; in experiment [5], -1.98 and -1.82; in experiment [6], -2.47 and -2.04. In addition, the composite z-score with Lefty1 is -2.81 and -2.22; in [8], -1.64 and 0.157; in experiment [10], -1.52 and -0.697; in [15], -1.86 and -1.52; in [16] it was -0.271 and -0.302; with Torsin-1A (Homo sapiens) [17] it was -3.46 and 0.256. The composite z-score in the experiment with Torsin-1A (Homo sapiens) [18] is -2.89 and 0.829; in experiment [19] it was -2.51 and -1.85. The z-score was -0.377 and 0.637 in [7]; 0.0864 (inactive) and -0.639 (inactive) in [9]; -0.037 (inactive) and -0.67 (inactive) in experiment [11]; 1.58 (inactive) and 1.05 (inactive) in experiment [12]; 0.471 (inactive) and 0.996 (inactive) in [13]; 0.0027 (inactive) and -0.21 (inactive) in experiment [14].

As for `C=CCN(CCCCC)C(=O)C1N(c2ccc(CCO)cc2)C(=O)C2C(C(=O)O)C3C=CC21O3` (stereo not given), the composite z-score is -1.26 and -0.352 in experiment [1]; -1.44 and -0.943 in [2]; -0.886 and -0.776 in [3]; -0.916 and -0.657 in experiment [4]; -0.974 and -0.877 in [5]; -0.989 and -0.883 in experiment [6]. Also, the composite z-score in the experiment on Lefty1 is -1.47 and -0.885; in [8], 0.961 and -0.241; in experiment [10], -0.479 and -0.327; in [15], -1.64 and -1.36; in experiment [16] it was -0.206 and 0.789; with Torsin-1A (Homo sapiens) [17], -1.94 and -0.448. Also, the composite z-score with Torsin-1A (Homo sapiens) [18] is 0.101 and -1.53; in [19], -0.568 and 2.02. Moreover, the z-score was 0.157 and -0.0775 in experiment [7]; -0.929 (inactive) and -0.832 (inactive) in [9]; -0.641 (inactive) and -0.552 (inactive) in experiment [11]; 0.839 (inactive) and 0.128 (inactive) in experiment [12]; -0.48 (inactive) and -0.619 (inactive) in experiment [13]; 0.589 (inactive) and -0.601 (inactive) in experiment [14].
